# Test results published in PubChem BioAssay (NCATS).
# Where “and” joins values, the source holds several entries; their conditions need not be identical. Equal values may be shown once. Records with an inconclusive call do not appear. A number with no mark means an inactive call. Calls of active or inactive are those of the source. The call rests on the fitted dose curve; in most records, active means well fitted cell-killing curve with a large enough effect; inconclusive means small, poorly fitted or top-dose-only effect; inactive means flat fitted curve, though single readings scatter.
# Experiment: Cellular viability qHTS for adrenocortical cancer (ACC) cell line SW-13 (AID 1963989); further: nearly all actives have a fitted effect of over 65% in size;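 on activity (max response): cells grown in serum-free medium with ITS supplement; on the % scale 0 is the no-effect control and ±100 the full control effect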
# Details: SW-13 ACC cells viability, CellTiter-Glo, 48 h; activity (max response): stronger effect = lower value
# Procedure, shortened: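 Here, serum-free SW-13 cultures were dosed up to 46 uM. Following 48 h, ATP-dependent luminescence (CellTiter-Glo) reported viable cells, and logistic modeling produced IC50 values.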
# Potency means the concentration at half of the fitted maximal effect.
SMILES,activity (max response),Potency
C[C@]12CC[C@@H]3c4ccc(OC(=O)N(CCCl)CCCl)cc4CC[C@H]3[C@@H]1CC[C@@H]2OP(=O)(O)O,-13.4%,
O=C(O)c1nn(Cc2ccc(Cl)cc2Cl)c2ccccc12,8.06% and -12.7%,
COc1ccc(C(=O)c2c(C)n(CCN3CCOCC3)c3cc(I)ccc23)cc1,,31.6 µM (active)
N[C@@H](Cc1ccc(Oc2cc(I)c(O)c(I)c2)c(I)c1)C(=O)O,2.16%,
Clc1cccc(SC2CCNCC2)n1,3.75%,
COc1ccc(C(=O)N2CCCC2=O)cc1,-6.45% and 13%,

# Experiment: Cellular viability qHTS for adrenocortical cancer (ACC) cell line NCI-H295R (AID 1963990); further: nearly all actives have a fitted effect of over 60% in size;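 on activity change, negative = viability loss: 0% = DMSO only wells and -100% = full killing with cytotoxic reference compound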
# Details: CellTiter-Glo ATP luminescence, 48 h; series mostly up to 46.1 µM; activity change, negative = viability loss: at the top concentration
# Procedure, shortened: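 Viability of NCI-H295R after 48 h of treatment (final up to 46 uM) measured through cellular ATP luminescence.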
SMILES,Potency,"activity change, negative = viability loss [%]"
CNCC(O)c1ccc(O)cc1 (stereo unspecified),inactive,
CCN1CCN(C(=O)Cc2ccc(Nc3ncc(F)c(Nc4ccc(C(=O)Nc5ccccc5Cl)cc4)n3)cc2)CC1,3.55 µM (active),
CCCC[N+]1(C)[C@H]2CC(OC(=O)[C@H](CO)c3ccccc3)C[C@H]1[C@H]1O[C@H]12 (stereo partly specified),,-27.4
C[C@@H]1CN(Cc2ccc(F)cc2)CCN1C(=O)COc1ccc(Cl)cc1NC(N)=O,20 µM (active),
CC1(N2CCC(n3c([C@@H]4CCCNC4)nc4ccccc43)CC2)CCCCCCC1,17.8 µM (active),
O=S(=O)(F)Cc1ccccc1,,-12.5
O=C(O)CCCc1ccc(N(CCCl)CCCl)cc1,inactive,
O=c1cccc2n1CC1CNC[C@H]2C1,,6.37
CCC1(c2ccc(N)cc2)CCC(=O)NC1=O (stereo unspecified),,-6.22
COc1ccc(N(C(=O)Oc2c(C)cccc2C)c2ccnc(Nc3ccc(N4CCN(C)CC4)cc3)n2)c(OC)c1,12.6 µM (active),
CCOP(=O)(OCC)C(C)NC(=O)N(CCCl)N=O (stereo unspecified),,-7.87
COC[C@@H](NC(C)=O)C(=O)NCc1ccccc1,inactive,
N=c1c2c(-c3ccccc3)c(-c3ccccc3)n(Cc3ccccc3)c2ncn1C1CCC(O)CC1 (stereo unspecified),8.91 µM (active),
Oc1ccc(Cl)cc1,,1.45
O=C(Nc1ccncc1)C(=O)c1cn(Cc2ccc(Cl)cc2)c2ccccc12,0.126 µM (active),
O=c1[nH]c2ccccc2n1C1CCN(Cc2ccc(-c3[nH]c4cc5ncnc5cc4nc3-c3ccccc3)cc2)CC1,22.4 µM (active),
C[C@]12CC[C@@H]3c4ccc(OC(=O)N(CCCl)CCCl)cc4CC[C@H]3[C@@H]1CC[C@@H]2OP(=O)(O)O,,-16.5
O=C(O)c1nn(Cc2ccc(Cl)cc2Cl)c2ccccc12,,-17.3
COc1ccc(C(=O)c2c(C)n(CCN3CCOCC3)c3cc(I)ccc23)cc1,20 µM (active),
COc1ccc(C(=O)N2CCCC2=O)cc1,inactive,
